# Compound activity from PubChem BioAssay.
# Rows were chosen to be rich in hits. Some 3.7% of all compounds tested hit in one or more screens of this group.
# NLRP3 yeast inh: blocks the NALP3 inflammasome reconstituted in yeast. Yeast reconstituted NLRP3/ASC/caspase-1, beta-gal luminescence, 24 h. inhibition, % at 10 µM. 330,000 compounds, 0.39% hits;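 active means inhibition of 50% or more; inactive means inhibition below 50%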
# TIM10 inh: inhibits growth of TIM10 yeast strain; S. cerevisiae TIM10 strain growth, BacTiter-Glo luminescence, 24 h; inhibition, % at 10 µM; AID 463195; 330,000 compounds, 1.4% hits;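 active means inhibition of 40% or more at the single tested concentration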;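 further: wild-type TIM10 isogenic control strain grown at permissive 25 °C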
# PfHsp90 set2: inhibits growth of yeast expressing Plasmodium falciparum Hsp90. AID 504621. inhibition, % at 9.4 µM. 310,000 compounds, 0.32% hits. S. cerevisiae expressing PfHsp90, BacTiter-Glo ATP, 48 h; yeast lacking PDR1 and PDR3 efflux regulators;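 active means every replicate shows inhibition above about 80%, whatever the replicate mean, limit read from the data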
# tim23-1 inh: growth inhibitors of tim23-1 mutant yeast | inhibition, % at 20 µM | 330,000 compounds, 1.3% hits | S. cerevisiae tim23-1 growth, BacTiter-Glo luminescence, 24 h;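 active means growth inhibition of the mutant yeast at or above 50%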;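 further: temperature-sensitive mutant grown at 25 °C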
# tim10-1 inh: inhibits growth of tim10-1 mutant yeast | S. cerevisiae tim10-1 ts strain growth, BacTiter-Glo, 24 h | inhibition, % at 20 µM | 330,000 compounds, 2.2% hits;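 active means inhibition of at least 40%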;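 further: mutant grown at 25 °C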
# tim10-1 confirm: tim10-1 yeast growth inhibition, confirmed. shares compounds with tim10-1 inh. S. cerevisiae tim10-1 ts strain growth, BacTiter-Glo, 24 h. inhibition, % at 20 µM. 7,400 compounds, 56% hits;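 active means inhibition of yeast growth at or above a set limit in either of two repeat tests at 20 µM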;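 further: tim10-1 mutant grown at permissive 25 °C to find synthetic lethal compounds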
# Hits are given with their value; – = inactive; · = no result shown.
SMILES,NLRP3 yeast inh,TIM10 inh,PfHsp90 set2,tim23-1 inh,tim10-1 inh,tim10-1 confirm
CC(C)C[C@@H]1NC(=O)N(CCCn2ccnc2)C1=O,–,–,–,–,–,·
O=C1c2ccccc2C(Nc2ccc3c(c2)OCCO3)N1Cc1ccccc1 (stereo not given),–,–,–,–,–,–
CN(Cc1ccccc1)C(=O)c1ccc(NC(=O)Cc2ccc(NC(=O)C3CCCN(C(=O)CCc4ccccc4)C3)cc2)cc1 (stereo not given),·,·,–,·,·,·
Cc1ccc2c(c1)-c1c(ssc1=S)C(C)(C)N2C(=O)CSC1=NCCS1,–,–,–,–,43,38
O=C(N/N=C/c1cccnc1)c1cc2ccccc2o1,–,–,–,–,–,·
COc1nnc(-c2ccc(N3CCOCC3)c(NC(C)=O)c2)c2ccccc12,–,–,–,–,–,·
CN1C[C@@H]2C(c3ccccc3)C3(c4ccccc4)CC2(C3)[C@H]1c1ccccc1 (stereo not given in full),–,–,–,–,52.5,31.8
Cc1sc(N)nc1-c1c(C)n(C)c2ccccc12,–,–,–,–,68,–
Cc1ccc(N(CC(=O)N2CCN(c3ccc(F)cc3)CC2)S(=O)(=O)c2c(C)noc2C)cc1,–,–,–,–,41,–
Cc1nc2ccccc2c(=O)n1NC(=O)c1cc(Br)ccc1Cl,–,–,–,–,–,·
O=C1CC(N2CCC(Cc3ccccc3)CC2)C(=O)N1CCc1ccccc1 (stereo not given),–,–,–,–,46.4,–
C[C@@]12CCC3[C@@](CCC4[C@@]3(C)CCC[C@@]4(C)C(=O)Nc3ccc(Cl)cc3)(CC1=O)C2 (stereo not given in full),–,–,·,–,–,·
CCOCCC(=O)Nc1nnc(CCc2ccccc2)s1,–,–,–,–,–,·
CCOC(=O)C1=NN(c2ccccc2)C(=O)/C1=C\c1ccc(N(C)C)cc1,–,–,–,–,40,–
CCN(CC)c1ccc(NC(=O)CCCCCN2C(=O)c3ccccc3C2=O)cc1,–,–,·,–,46.1,41.7
Cc1ccccc1CC1(CO)CCCN(C(=O)c2cc(Cl)ccc2F)C1 (stereo not given),–,–,–,–,42,32
COc1ccc(NC(=O)CC2SC(=O)NC2=O)cc1 (stereo not given),–,–,–,–,41,34
CC(C)(C)c1ccc(OCCOc2ccc(C(C)(C)C)cc2NC=O)c(NC=O)c1,–,–,–,–,47,–
COc1ccc(N2C(=S)N=C(Nc3ccccc3)C23CCCCC3)cc1,–,–,–,–,–,·
Cc1csc(NC(=O)CCn2c(=O)oc3ccc(Cl)cc32)n1,–,–,–,–,43.4,–
Cc1nn(C(C)(C)C)c(C)c1/C=N/OC(=O)Nc1ccc(Cl)cc1,–,–,–,–,42,–
N#Cc1ccc(N2Cc3ccccc3C2=NC(=O)c2cccs2)cc1,–,–,–,–,51,39
Cc1occc1-c1nnc(SCC(=O)Nc2ccccc2)n1C,–,–,–,–,–,·
CCn1ncc(/C=C/C(=O)c2ccccc2)c1C,–,–,–,–,45.6,–
C/C1=C\CCC2C(/C=C(\C)CC1)OC(=O)C2CN1CCCCC1 (stereo not given),–,–,–,–,40.5,43.1
SMILES,NLRP3 yeast inh,TIM10 inh,PfHsp90 set2,tim23-1 inh,tim10-1 inh,tim10-1 confirm
CCCc1cc(C(=O)N2CCN(C(c3ccccc3)c3ccccc3)CC2)no1,–,–,–,–,–,·
CCn1c(=N)n(CC(=O)c2ccc(Cl)c(Cl)c2)c2ccccc21,–,–,–,–,42,–
Cc1c(Cl)c([N+](=O)[O-])nn1Cc1ccc(C(=O)Nc2ccc(Cl)cn2)o1,–,–,–,–,46.6,34.2
C/C(CC1CC(C)OC1=O)=N\NC(N)=S (stereo not given),–,–,–,–,–,·
CCN(C(=O)Cn1c(=O)oc2ccccc21)c1cccc(C)c1,–,–,–,–,–,·
CC1=C(C(=O)OCc2ccccc2)C(c2ccccc2OS(=O)(=O)c2ccccc2[N+](=O)[O-])NC(=O)N1CCCC(=O)O (stereo not given),–,–,·,–,–,·
COc1cc(C2C(C#N)=C(N)OC3=C2C(=O)CC(C)(C)C3)cc([N+](=O)[O-])c1O (stereo not given),–,–,–,–,–,·
CCCNC(=S)N1CCN(c2nc(C)nc3sc4c(c23)CCCC4)CC1,–,–,–,–,43,–
CCN(CC)C(=O)C1=C(C)NC(=O)NC1c1c(F)cccc1Cl (stereo not given),–,–,·,–,–,·
CCN(CC)C(=O)[C@H]1CC(CC(=O)NCCCn2ccnc2)C(=O)N2CCc3c([nH]c4ccccc34)[C@]12C (stereo not given in full),–,–,–,–,–,·
CCCc1cc(-c2n[nH]c(=S)n2C(C)c2ccccc2)cs1 (stereo not given),–,–,–,–,47.8,–
COC(=O)C1CCN(C2CC(=O)N(c3cc(C)cc(C)c3)C2=O)CC1 (stereo not given),–,–,105,–,40,32
CCCCn1c(=S)[nH]c2ccc(N3CCOCC3)cc2c1=O,–,–,·,–,–,·
CCCCN(C(=O)c1ccc(N2CCCC2=O)cc1)c1c(N)n(Cc2ccccc2)c(=O)[nH]c1=O,–,–,–,–,–,·
CCC(=O)Nc1cccc(C(=O)N(Cc2ccccc2)Cc2ccccc2)c1,–,–,–,–,–,·
CC1CCN(S(=O)(=O)c2ccc(NC(=O)c3ccco3)cc2)CC1,–,–,–,–,–,·
C=CCn1c(SCC(=O)Nc2ccc(Br)cc2)nc(O)c(CC)c1=O,–,–,–,–,–,·
CC1(C)CN=c2s/c(=C\c3ccc(Cl)cc3)c(=O)n2C1,–,–,–,–,40.8,–
CCn1cc(Br)c(C(=O)Nc2ccc(C(=O)OC(C)C)cc2)n1,–,–,–,–,41,34
Cc1ccc(F)cc1NC(=S)NCCc1ccccc1,–,–,–,–,45,–
Cc1ccc(S(=O)(=O)n2nc(OC(=O)c3ccco3)cc2N)cc1,–,–,·,–,42,–
CN(C)S(=O)(=O)c1cccc(NC(=O)c2ccc(S(=O)(=O)N3CCCC3)cc2)c1,–,–,–,–,–,·
CNC(=O)CSc1nnc(-c2ccco2)n1-c1ccccc1OC,–,–,–,–,–,·
O=C(Nc1nc2ccc(Cl)cc2s1)c1ccco1,–,–,–,–,40,–
Clc1ccc(Cn2c(/C=C/c3ccco3)nc3ccccc32)cc1,–,–,–,–,48,40
CCOC(=O)/C(C#N)=C\c1ccc(O)c(OC)c1,–,–,–,–,42,34
CCOc1ccc(-c2n[nH]c(C)c2Oc2ccc(OC)cc2)c(O)c1,–,–,–,–,44,47
CCN(CC)CCNCc1cc(Cl)c(OCC(=O)Nc2ccccc2)c(OC)c1,–,–,–,–,–,·
CCN(CC(=O)Nc1ccc(NC(C)=O)cc1)C(=O)c1cc(CN2C(=O)c3ccccc3C2=O)ccc1OC,–,–,·,–,–,·
CC1(c2nnc(-c3ccncc3)o2)CC(c2ccc(Cl)cc2)=NO1 (stereo not given),–,–,–,–,–,·
